In PubChem BioAssay AID1159580 (chemical genetic matrix, 2015):
Values joined by “and” are separate entries in the source; they are usually repeats but may differ in a detail not shown here. Equal entries are not always repeated. In all, about 5,500 compounds went through this assay and about 2,000 (36%) were called active. About 18% were inconclusive and are not listed. Cut-off read from the data, not from the text of the source: active = normalized growth mostly below about 0.91 (no sharp cut-off); inconclusive = no clear call, values can overlap the other calls; inactive = mostly above about 0.92. Some of the results follow. The source holds several records for some structures; these can differ, active in one and inactive in another.

Assay: chemical genetic growth profiling, strain panel (AID 1159580);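 note: tested at 20 µM; growth read once vehicle control cultures reached saturation at 30 °C; 1 = growth at the plate median or of vehicle wells; lower values mean less growth of the strain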
Settings: S. cerevisiae deletion strains, growth OD

Measured: normalized growth

O=c1cc(-c2ccccc2)oc2cc(O)cc(O)c12
0.889 (inactive) and 0.702 (active): locus YHR142W, strain chs7, stronger effect = lower value
0.954 (inactive) and 0.91 (active): locus YJL092W, strain hpr5, stronger effect = lower value
0.95 (inactive) and 0.901 (active): locus YHR027C, strain rpn1, stronger effect = lower value
active: locus YER155C, strain BEM2 (second series), stronger effect = lower value 0.686 and 0.499 | locus YGL086W, strain mad1, stronger effect = lower value 0.853 | locus YGL173C, strain kem1, stronger effect = lower value 0.858 and 0.891 | locus YGL240W, strain doc1, stronger effect = lower value 0.797 and 0.631 | locus YGR135W, strain pre9, stronger effect = lower value 0.879 | locus YGR229C, strain SMI1, stronger effect = lower value 0.802 | locus YGR252W, strain gcn5, stronger effect = lower value 0.762 | locus YHR079C, strain IRE1 (second series), stronger effect = lower value 0.92 | locus YHR200W, strain rpn10, stronger effect = lower value 0.91 | locus YJL129C, strain trk1, stronger effect = lower value 0.816 and 0.603 | locus YJL164C, strain tpk1, stronger effect = lower value 0.909 and 0.811 | locus YJL166W, strain qcr8, stronger effect = lower value 0.891 and 0.741
0.97 (inactive) and 0.918 (active): locus YJL154C, strain vps35, stronger effect = lower value
0.952 (inactive) and 0.909 (active): locus YGL227W, strain vid30, stronger effect = lower value
inactive: locus YER110C, stronger effect = lower value 0.945 | locus YER111C, strain swi4, stronger effect = lower value 0.97 and 0.951 | locus YER155C, strain BEM2, stronger effect = lower value 0.969 | locus YER167W, strain BCK2, stronger effect = lower value 0.928 | locus YFR010W, strain ubp6, stronger effect = lower value 0.931 and 0.919 | locus YGL078C, strain dbp3, stronger effect = lower value 0.957 | locus YGL248W, strain PDE1, stronger effect = lower value 0.949 | locus YGR078C, strain PAC10, stronger effect = lower value 0.858 | locus YHR013C, strain ard1, stronger effect = lower value 1.06 and 1.1 | locus YHR030C, strain SLT2, stronger effect = lower value 0.967 and 0.884 | locus YHR079C, strain IRE1, stronger effect = lower value 0.862 | locus YHR094C, strain hxt1, stronger effect = lower value 0.964 | locus YHR129C, strain ARP1, stronger effect = lower value 0.992 | locus YIL066C, strain RNR3, stronger effect = lower value 0.959 | locus YIL073C, strain SPO22, stronger effect = lower value 0.854 | locus YIL125W, strain kgd1, stronger effect = lower value 0.955 | locus YIR030C, strain dcg1, stronger effect = lower value 0.944 | locus YJL095W, strain BCK1, stronger effect = lower value 0.825 and 0.889 | locus YJL134W, strain LCB3, stronger effect = lower value 0.991 | locus YJL168C, strain set2, stronger effect = lower value 0.948 | locus YJL187C, strain SWE1 (second series), stronger effect = lower value 0.939 | locus YJR043C, strain POL32, stronger effect = lower value 0.899 | locus YJR066W, strain TOR1, stronger effect = lower value 0.883
0.941 (inactive) and 0.855 (active): locus YGL253W, strain hxk2, stronger effect = lower value
0.924 (inactive) and 0.87 (active): locus YGL167C, strain pmr1, stronger effect = lower value
0.942 (inactive) and 0.879 (active): locus YJL095W, strain BCK1 (second series), stronger effect = lower value
1.07 (inactive) and 0.92 (active): locus YER016W, strain bim1, stronger effect = lower value
0.952 (inactive) and 0.902 (active): locus YJL187C, strain SWE1, stronger effect = lower value
0.954 (inactive) and 0.904 (active): locus YJL115W, strain asf1, stronger effect = lower value
